This note sets out measurements from PubChem BioAssay (NCI).

This is part of a sample that, as a whole, favours compounds with a hit. Of some 83,000 tested, about 20% had one in any assay.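 Assay: single dose, 48 h. Readout: percent growth (0 = no net growth; negative = cell death). Active: <10.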 Unmarked numbers belong to inactive results. The source made the active and inactive calls.

Holding throughout (test): NCI-60 one-dose screen, 48 h (100 = growth as untreated, 0 = no growth, -100 = all killed)
The test system of experiment [1] is HCT-15 colon. The note with it: 10 µM.
The subject of experiment [2] is HT29 colon. Particulars: 10 µM.
The subject of experiment [3] is SNB-75 CNS. The note with it: 10 µM.
For experiment [4], the system named is SNB-19 CNS. The note with it: 10 µM.
The test system of experiment [5] is PC-3 prostate. Particulars: 10 µM.
For experiment [6], the system named is UACC-62 melanoma. Particulars: 10 µM unless noted.
Experiment [7] has as its system LOX IMVI melanoma. Particulars: 10 µM.
Experiment [8] has as its system SK-MEL-28 melanoma. Particulars: 10 µM.
The test system of experiment [9] is SK-MEL-5 melanoma. The note with it: 10 µM.
Experiment [10] deals with U251 CNS. Particulars: 10 µM.

As to `CCCCCCCCO`, the growth is 98.3% in [1]; 111% in experiment [2]; 90.1% in experiment [3]; 103% in [4]; 94.3% in experiment [5]; 108% in experiment [6]. Also, the growth in experiment [7] was 105%; in experiment [8], 112%.

Take `O=C(Nc1ccccc1C(=O)NCC1CC1)c1cccs1`: the growth in experiment [1] was 93.8%; in experiment [2], 105%; in experiment [3] it was 70.3%; in experiment [4] it was 100%; in experiment [5], 94.6%; in experiment [9], 98.7%. Besides, the figures for the growth in experiment [6], in [7] and in experiment [8] were 98.4%, 102% and 110%, respectively.

As to `CC(CN1CCCCC1)NC(=O)c1scnc1-c1ccccc1` (stereo not drawn), the growth was 103% in experiment [1]; 94.2% in [2]; 86.1% in experiment [3]; 107% in [4]; 92.9% in experiment [5]; 101% in experiment [9]. In addition, the growth in experiment [6] is 107%; in experiment [7], 95.2%; in experiment [8] it was 107%.

As for `CC(=O)C1CCCCC1`, the growth in experiment [1] is 95%; in [2], 104%; in [3] it was 87.1%; in experiment [4], 100%; in [5] it was 96.8%; in experiment [9] it was 99.9%. For the same compound, the growth in experiment [6] is 103%; in experiment [7], 99.9%; in experiment [8] it was 102%.

Consider `CN(C)CCN(C)CC(C)(C)C(=O)/C=C/c1ccc(Cl)cc1`, for which the growth is -66.4% (active) in experiment [1]; -16.7% (active) in experiment [2]; 12.2% in experiment [3]; -1.73% (active) in experiment [10]; -4.75% (active) in experiment [5]; -24.9% (active) in experiment [9]. For the same compound, the growth in experiment [6] was -46.4% (active); in experiment [7] it was -96.4% (active); in [8], -11.2% (active).

As for `CC(=O)Nc1ccc(NC(C)=O)c2c1C(=O)c1ccccc1C2=O`, the growth in [1] was 86.1%; in [2], 99.7%; in experiment [3] it was 85.9%; in [4], 111%; in experiment [5], 81.9%; in experiment [9] it was 96.8%. The growth is 73.3% in experiment [6], 86% in experiment [7] and 115% in experiment [8].

Regarding `Cc1cc2nc(CC(=O)c3ccccc3)c(=O)[nH]c2cc1C`, the growth in experiment [1] is 87.7%; in experiment [2] it was 97.5%; in experiment [3] it was 117%; in [10], 95.4%; in experiment [5], 88.4%; in [9], 96.1%. In addition, the growth in [6] was 74.9%; in experiment [7], 96.2%; in experiment [8], 109%.

As for `COc1ccc(OC)c(/C=C2\CCc3ccccc3C2=O)c1`, the growth is 24.3% in experiment [1]; 12.8% in [2]; 17.4% in experiment [3]; 38.6% in [4]; 47.6% in experiment [5]; 52.9% in [9]. The growth in experiment [6] is 43.5%; in experiment [7], 35.6%; in experiment [8] it was 64.9%.

In the case of `CC(C)(N)COS(=O)(=O)O`, the growth was 103% in experiment [1]; 113% in experiment [2]; 91.5% in [3]; 103% in experiment [10]; 95.9% in experiment [5]; 102% in [9]. Moreover, the growth in [6] is 102%; in [7], 113%; in [8] it was 96.3%.

`COc1ccc(C2OC(N)=C(O)C2=O)cc1OC` (stereo not drawn): the growth was 101% in experiment [1]; 108% in [2]; 101% in experiment [3]; 111% in experiment [10]; 97.2% in experiment [5]; 102% in [9]. Also, the growth in [6] was 93.7%; in experiment [7], 102%; in experiment [8], 105%.

Regarding `COc1cc(/C=C/C(=O)c2ccccc2)cc(OC)c1OC`, the growth is 31.4% in experiment [1]; 19.1% in [2]; 71.2% in experiment [3]; 83.8% in experiment [4]; 58% in experiment [5]; 76.1% in experiment [9]. Besides, the growth is 54.9% in [6], 2.98% (active) in experiment [7] and 82.3% in experiment [8].

On to `O=C(O)CCC(NC(=O)OCc1ccccc1)C(=O)O` (stereo not drawn), for which the growth in [1] was 110%; in experiment [2], 105%; in [3], 99.5%; in experiment [4], 98.1%; in experiment [5], 97%; in experiment [9], 101%. In addition, the growth in experiment [6] was 90.5%; in [7] it was 98.9%; in experiment [8], 109%.

Consider `N#Cc1ccc(OC(=O)Nc2ccc(Cl)c(Cl)c2)cc1`, for which the growth in experiment [1] was 53.6%; in [2], 63.4%; in experiment [3], 93.2%; in [4], 87%; in [5] it was 36.2%; in experiment [9], 81.5%. Also, the growth is 65.7% in experiment [6] and 94.1% in [8].

For `CC(CC(=O)c1ccccc1)c1ccccc1` (stereo not drawn), the growth in [1] is 108%; in [2] it was 95.7%; in experiment [3], 104%; in experiment [4] it was 109%; in [5], 99.5%; in experiment [6], 107%. The growth in [8] is 101%.

For the compound `Cc1cc(=O)n(-c2ccc(F)cc2)[nH]1`, the growth in experiment [1] was 89.6%; in [2], 105%; in experiment [3] it was 88.5%; in [4], 103%; in experiment [5], 90%; in experiment [9], 97.5%. For the same compound, the growth was 101% in experiment [6] and 119% in experiment [8].

Take `N/N=C(/Cc1ccccc1)NNC(N)=S`: the growth is 97.5% in experiment [1]; 95.7% in experiment [2]; 87.7% in experiment [3]; 105% in experiment [4]; 88.3% in [5]; 97.3% in [9]. The growth was 101% in experiment [6], 94.5% in [7] and 114% in [8].

In the case of `COc1cc(/C=C(\C#N)C(=O)c2ccccc2)ccc1OCc1ccccc1`, the growth in experiment [1] is 98.9%; in [2], 105%; in [3], 91.7%; in experiment [4], 100%; in experiment [5], 95.2%; in [9], 102%. Also, the figures for the growth in experiment [6], in [7] and in [8] were 97.2%, 90.9% and 112%, respectively.
